FAS TE block: inhibitors of human fatty acid synthase thioesterase domain; 0.67% of 360,000 active; AID 602261; inhibition, % at 15 µM; recombinant FAS-TE, OMFH fluorogenic substrate, fluorescence endpoint; P49327;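 active = compounds whose normalised, plate-corrected inhibition of enzyme fluorescence in the single-dose primary screen is 50% or more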
GRIN3A LBD mod: modulators (binders) of human NR3A ligand-binding domain; NR3A LBD differential scanning fluorimetry, Tm shift; 0% = protein alone, 100% = glycine-bound protein; Tm shift relative to glycine control, % at 25 µM; 2.5% of 340,000 active;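 active = melting temperature shift of at least 10% of the positive control shift, at one fixed dose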
Myeloid diff 2: compounds promoting myeloid differentiation; calls only at 10 µM; AID 624256; ER-HoxA9 myeloid progenitors, lysozyme-GFP differentiation, flow cytometry; 1% of 360,000 active;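 active = normalized GFP-positive differentiation at or above the plate's own cutoff, the solvent-only control mean plus 3 SD; inconclusive = no clear call, values can overlap the other calls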;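 note: cells exposed to compound for four days before flow analysis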
MPTP block: blocks calcium-induced mitochondrial swelling | 1.4% of 360,000 active | AID 602449 | isolated mouse mitochondria, Ca2+ swelling absorbance, 30 min | inhibition, % at 10 µM;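 active = inhibition of 50% or more, scaled per plate between neutral and stimulator controls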
rCAG binder: molecules binding r(CAG) RNA repeats; r(CAG) RNA repeat, TO-PRO-1 dye displacement fluorescence; inhibition, % at 3 µM; 1.3% of 370,000 active; AID 651821;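 active = inhibition above the plate cutoff, the mean of all test compounds on that plate plus 3 SD, cut at about 35% in these data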;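 note: higher means more dye released from RNA so lower well fluorescence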
Myeloid diff CP1: promotes myeloid progenitor differentiation; 2% of 2,300 active; ER-HoxA9 myeloid progenitors, GFP/Mac1 double-positive flow; calls only; shares compounds with Myeloid diff 2;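 active = share of green or green-and-red cells above 9 and 9% in run 1 or 4 and 3% in run 2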
GFP autofluor: flagged as fluorescent in myeloid differentiation counter-screen; shares compounds with Myeloid diff 2; ER-HoxA9 myeloid progenitors, no estrogen, GFP autofluorescence flow cytometry; vehicle wells 0%, positive control 100%; fluorescence response, % (concentration not given with the values); 7.4% of 2,300 active; AID 651707;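 active = over 5% cells positive for green fluorescent reporter, or over 2% positive for both it and APC stain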
Numbers stand for hits; - = inactive; ? = inconclusive; . = no result given; + = active, no number. Compounds with a hit are over-represented: about 5.7% of the library has one in this group of screens.

SMILES	FAS TE block	GRIN3A LBD mod	Myeloid diff 2	MPTP block	rCAG binder	Myeloid diff CP1	GFP autofluor
Cc1ccc(NC(=O)Cc2ccccc2Cl)cc1S(=O)(=O)N(C)C	-	-	-	-	-	.	.
O=C(Nc1ncc(S(=O)(=O)c2ccc([N+](=O)[O-])cc2)s1)c1ccccc1F	-	-	+	-	-	-	-
O=C(CSc1nccc(=O)[nH]1)N1CCN(c2ccccc2)CC1	-	-	-	-	-	.	.
Cc1ccc(C)c(NC(=O)COC(=O)CC2CC3CCC2C3)c1 (configuration not stated)	-	-	-	-	-	.	.
COc1ccc(-c2nn(C)c(=O)c3ccccc23)cc1NC(=O)Cn1nc(C)c2ccccc2c1=O	-	-	+	-	-	-	-
COc1cccc2cc(-c3nc(-c4cccs4)cs3)c(=O)oc12	-	-	-	-	-	.	.
Cn1nnnc1Sc1ccc([N+](=O)[O-])cc1Cl	-	-	-	-	-	-	-
CCc1ccc(-c2cc(C(=O)N/N=C/c3c[nH]c4ccccc34)[nH]n2)cc1	-	24	-	-	-	-	-
Cc1cc(C)c(S(=O)(=O)NC2CCN(Cc3ccccc3)CC2)c(C)c1	-	-	-	-	-	.	.
CCCN1CCc2c(sc(NC(=O)c3ccc(S(=O)(=O)N(C)c4ccccc4)cc3)c2C(=O)NC)C1	-	-	+	-	-	-	-
CN(Cc1nc(-c2cnccn2)no1)C1CC(C)(C)NC(C)(C)C1	-	-	-	-	-	-	-
COC(=O)CCC[C@H](C)[C@@H](NS(=O)(=O)c1ccc(C)cc1)C(C)(C)C	.	.	.	.	-	.	.
CC[C@@H]1C=C(C(=O)O)[C@H](c2ccc(C#N)cc2)N1S(=O)(=O)c1ccc(C)cc1	-	-	-	-	-	.	.
COc1ccc(NC(=O)N(C)[C@H]2C[C@H]3c4[nH]c5ccc(-c6ccc7c(c6)OCO7)cc5c4CCN3C[C@H]2[C@H](C)O)cc1	-	.	-	-	-	-	-
CC(=O)c1cc2c(cc1NC(=O)CN1CCOCC1)OCO2	-	-	+	-	-	-	-
Cc1cc(C)c(S(=O)(=O)NNC(=O)C2CCN(Cc3ccccc3)CC2)c(C)c1	-	-	-	-	-	-	87.2
O=C(NNC(=O)c1cccs1)c1ccc(Br)cc1	-	-	-	-	-	.	.
Cc1cc(C)n2nc(C)c(Br)c2n1	-	-	-	-	-	.	.
Cc1cc(C(O)c2ncc(-c3ccc(Oc4ccccc4)cc3)[nH]2)ccc1F (configuration not stated)	-	.	-	-	-	.	.
Cc1cc(C)n2nc3nc4c(cc3c2n1)CCCC4	-	-	-	-	-	-	-
COc1ccc(Cl)cc1NC(=O)c1[nH]c(C)c(C(C)=O)c1C	-	-	.	-	-	.	.
N#C/C(=C\c1ccc(-c2ccc([N+](=O)[O-])cc2)o1)C(=O)Nc1nc(-c2cccs2)cs1	-	-	+	-	-	-	-
CCN(CC)C(=O)C1=C(C)N(CCCN2CCCC2=O)C(=O)C(CC(=O)NCc2ccco2)C1 (configuration not stated)	-	.	-	-	-	-	-
COc1ccccc1Cc1c(C(C)(C)C)nc2c3ccccc3ccn12	-	.	+	-	-	-	-
COc1cccc(C(=O)N[C@H](C(=O)N2CCC[C@H]2C(=O)NCc2ccccc2)C2CCCCC2)c1	.	.	.	.	-	.	.
SMILES	FAS TE block	GRIN3A LBD mod	Myeloid diff 2	MPTP block	rCAG binder	Myeloid diff CP1	GFP autofluor
CCCCCCNC(=O)Nc1ccccc1	-	-	-	-	-	.	.
CNC(=O)c1c(NC(=O)c2ccc(S(=O)(=O)N3CCCc4ccccc43)cc2)sc2c1CCN(C)C2	-	-	+	-	-	+	-
CC/C(=C1/C(=O)CC(C)(C)C(C(=O)OC)C1=O)N1CCCC1 (configuration not stated)	-	-	-	-	-	-	-
COc1cccc(-c2csc(NC(=O)Oc3ccccc3)n2)c1	-	-	-	-	-	-	-
CCN1C(=O)C(O)(C2COC(C)(C)CC2=O)c2cc(Br)ccc21 (configuration not stated)	-	-	-	-	-	-	12
COc1cc(/C=C2\SC(=S)N(NC(=O)c3ccc(O)c(OC)c3)C2=O)ccc1O	-	-	-	-	-	-	27.8
CC(=O)NCC(=O)N(C)C(C(=O)Nc1ccc2c(c1)OCCO2)c1ccc(C)cc1 (configuration not stated)	-	-	-	-	-	.	.
O=C(NCCc1ccncc1)Nc1ccc(Cl)cc1	-	-	-	-	-	.	.
CCOc1ccc2nc(NC(=O)C3CCCO3)sc2c1 (configuration not stated)	-	-	-	-	-	.	.
COc1ccc(NC(=O)N2CCN(CCC#N)CC2)cc1	-	-	-	-	-	-	-
Cn1cc(CNC(=O)C2CCC(=O)N(Cc3ccc(Cl)cc3)C2)cn1 (configuration not stated)	-	-	-	-	-	.	.
COc1ccc(C(=O)OCC(=O)c2ccc(C3CCCCC3)cc2)cc1	-	-	-	-	-	.	.
Cc1cc(Cl)c(S(=O)(=O)Nc2ccc(Cl)cn2)cc1OCC(N)=O	-	-	-	-	-	.	.
COc1ccc(C2=NN(C(=O)CSc3nnc(-c4ccccc4F)o3)C(c3ccco3)C2)cc1 (configuration not stated)	-	-	-	-	-	-	-
Cc1ccc(C)c(N(CC(=O)NC2CCCC2)C(=O)c2oc(C(C)(C)C)cc2C)c1	-	-	-	-	-	-	-
COc1ccc2[nH]c3c(c2c1)[C@@H]1CCN2C(=O)CCC[C@H](C3)[C@H]12	-	-	+	-	-	-	-
CCOC(=O)C1=C(c2ccccc2)NC(=O)NC1c1ccc(OC)c(OC)c1 (configuration not stated)	-	-	-	-	-	.	.
O=C(CSc1nnc(-c2ccccc2)n1-c1ccc(Cl)cc1)Nc1ccc(OCc2ccccc2)cc1	.	.	.	.	-	.	.
CC1=Nc2cc(C(=O)NCC3CCCO3)ccc2Sc2ccc(Br)cc21 (configuration not stated)	-	-	-	-	-	-	-
O=C(O)C1CCCC2CN3CCc4c([nH]c5ccccc45)C3C(O)C21 (configuration not stated)	-	-	-	-	-	-	-
Cn1c(C(C#N)C(=O)c2sc3ccccc3c2Cl)nc2ccccc21 (configuration not stated)	-	-	-	-	-	.	.
CN(CC(=O)Nc1ccc(F)cc1)C(=O)CN1C(=O)NC(CCc2ccccc2)C1=O (configuration not stated)	-	.	-	-	-	.	.
Cc1ccc(S(=O)(=O)N2CC3C(=O)CC(c4ccccc4)N(S(=O)(=O)c4ccc(C)cc4)C3CC2c2cccc(Cl)c2)cc1 (configuration not stated)	.	.	+	-	-	-	-
O=C(COc1ccccc1[N+](=O)[O-])Nc1ccccc1N1CCCCC1	-	-	-	-	.	.	.
